From PubChem BioAssay AID1035472 (Broad Institute, 2014)
Calls of active or inactive are those of the source. The rule behind the calls is not given here.

Assay: HepG2 cell cytotoxicity, dose response, cytotoxicity control, dry powder samples (AID 1035472)
Settings: HepG2 viability, ATP luminescence (CellTiter-Glo), 72 h; series mostly up to 100 µM

For Cn1c(NC(=O)c2ccccc2)nc2c3cnccc3ccc21, the outcome was “inactive”.
